Data reported in PubChem BioAssay (NCATS).
Inconclusive results are not listed. Calls of active or inactive are those of the source. Calls come from the whole dose curve.
% is set by controls: 0 for no effect and ±100 for the full control effect.

Each molecule was assayed against Vitamin D3 receptor (Homo sapiens) (UniProt P11473) (assay: qHTS assay for small molecule antagonists of vitamin D receptor signaling (AID 588541;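 note: receptor activated by calcitriol during compound treatment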)). Conditions: HEK293T VDR-UAS-bla, beta-lactamase ratio, antagonist mode; series mostly up to 76.7 µM; activity change, negative = inhibition: at the top concentration.
Vitamin D3 receptor (Homo sapiens), sequence (P11473 whole entry, looked up): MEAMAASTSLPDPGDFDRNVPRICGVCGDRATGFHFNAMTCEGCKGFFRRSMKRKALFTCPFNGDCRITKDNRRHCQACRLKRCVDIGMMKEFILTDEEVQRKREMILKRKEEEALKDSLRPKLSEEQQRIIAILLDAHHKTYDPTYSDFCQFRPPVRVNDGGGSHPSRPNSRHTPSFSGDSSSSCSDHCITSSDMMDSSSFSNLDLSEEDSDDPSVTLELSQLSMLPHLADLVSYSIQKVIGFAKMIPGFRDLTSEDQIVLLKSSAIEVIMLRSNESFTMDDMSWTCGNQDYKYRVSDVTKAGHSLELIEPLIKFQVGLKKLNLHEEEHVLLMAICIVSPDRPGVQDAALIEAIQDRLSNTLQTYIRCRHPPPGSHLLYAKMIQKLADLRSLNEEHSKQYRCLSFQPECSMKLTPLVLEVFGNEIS
From the text: NIH Chemical Genomics Center [NCGC]
U.S. Environmental Protection Agency [EPA]
National Institutes of Environmental Health Sciences [NIEHS]
National Toxicology Program [NTP]
The Vitamin D receptor (VDR) is a member of nuclear hormone receptor superfamily and it plays a critical role in calcium homeostasis and bone metabolism. It plays a role in inducing cell differentiation, inhibiting cell growth and in thrombogenicity. So, VDR that mediates these effects represents a pharmacological target in prevention and treatment of hyperproliferative malignancies, such as cancer and psoriasis, cardiovascular, immunological, inflammatory and renal diseases etc.
NCGC Assay Protocol Summary
Using a beta-lactamase reporter-gene under control of Vitamin D receptor (VDR) response element, a cell-based assay [GeneBLAzer (VDR -UAS-bla assay developed by Invitrogen] was used to measure VDR ligands signaling. GeneBLAzer VDR -UAS-bla HEK293T cells were used with assay medium containing 2% charcoal-stripped FBS. The assay was performed in clear bottom black Greiner 1536-well plates. Library compounds were measured for their ability to inhibit the reporter gene activity. Compounds were screened in a titration series in 1536-well format. The fluorescence intensity (405 nm excitation, 460/530 nm emission) was measured using an EnVision plate reader. Data was normalized relative to 1-alpha,25-Dihydroxy vitaminD3 control (50 nM, 100%) and DMSO only wells (basal, 0%). Concentration-response titration points for each compound were fitted to the Hill equation yielding concentrations of half-maximal inhibition (IC50) and maximal response (efficacy) values.
qHTS protocol for VDR beta-lactamase assay in antagonist mode
[Step] [Parameter] [Value] [Description]
1. Reagent; 5 uL; 2000 cells/well
2. Incubation; 37 C for 5 hrs
4. Controls (DMSO); 23 nL,
5. Agonist (Stimulator); 1uL; 1-alpha,25-Dihydroxy vitaminD3 at 50 nM and 3 nM final concentrations
6. Incubation; 37 C for 16 hrs
7. Detection reagent; 1 uL of CCF4-dye
8. Incubation; RT for 2 hrs
9. Detection; Fluorescence; Envision plate reader
`Cc1cc(=O)oc2cc(O)cc(O)c12` was tested, and the “activity change, negative = inhibition” value was 5.93% (inactive).
With `N[C@@H](Cc1ccccc1)C(=O)O` the “activity change, negative = inhibition” value was 2.77% (inactive).
For `O=[N+]([O-])c1cc(Cl)c(Cl)c(Cl)c1Cl`, the “activity change, negative = inhibition” value was 6.18% (inactive).
`C=CC(=O)CC` was tested, and the “activity change, negative = inhibition” value was 3.58% (inactive).
With `O=C(O)c1ccc([N+](=O)[O-])cc1` the Potency was “inactive”.
With `OCC(CBr)(CBr)CBr` the “activity change, negative = inhibition” value was 6.83% (inactive).
`C=CC(C)(O)CCCC(C)CCCC(C)CCCC(C)C` (stereo not given) was tested, and the “activity change, negative = inhibition” value was 3.07% (inactive).
For `Oc1c(Cl)cc(Cl)c(Cl)c1Cl`, the Potency was “inactive”.
With `CC(=O)Nc1cccc(C)c1` the “activity change, negative = inhibition” value was 2.73% (inactive).
For `COc1cc(-c2ccc(N=C=O)c(OC)c2)ccc1N=C=O`, the “activity change, negative = inhibition” value was -5.93% (inactive).
With `c1c[nH]cn1` the “activity change, negative = inhibition” value was 0.0066% (inactive).
With `S=C(NC1CCCCC1)NC1CCCCC1` the “activity change, negative = inhibition” value was 19.8% (inactive).
For `Cc1cc(-c2ccc(N=Nc3cc(S(=O)(=O)O)c4ccccc4c3N)c(C)c2)ccc1N=Nc1cc(S(=O)(=O)O)c2ccccc2c1N`, the “activity change, negative = inhibition” value was -9.4% (inactive).
For `O=c1[nH]ncc2ccccc12`, the “activity change, negative = inhibition” value was -1.45% (inactive).
In the case of `O=[N+]([O-])c1cccc(I)c1`, the “activity change, negative = inhibition” value is reported as 1.13% (inactive).
In the case of `OC1CCCCC1`, the “activity change, negative = inhibition” value is reported as -7.24% (inactive).
With `O=C=Nc1ccc(Cl)c(Cl)c1` the “activity change, negative = inhibition” value was -15.2% (inactive).
In the case of `Cc1c(C(=O)O)c(O)cc2c1C(=O)c1c(O)c([C@H]3O[C@H](CO)[C@@H](O)[C@H](O)[C@H]3O)c(O)c(O)c1C2=O`, the “activity change, negative = inhibition” value is reported as -0.921% (inactive).
For `CC(=O)OCc1ccc2c(c1)OCO2`, the “activity change, negative = inhibition” value was -1.08% (inactive).
`O=C(OCc1ccccc1)c1ccccc1O` was tested, and the Potency was “inactive”.
In the case of `CN(C)c1ccc(Cc2ccc(N(C)C)cc2)cc1`, the Potency is reported as “inactive”.
With `O=C1c2ccccc2C(=O)C1(O)O` the “activity change, negative = inhibition” value was 3.51% (inactive).
`CC1=C(/C=C/C(C)=C/C=C/C(C)=C/C=O)C(C)(C)CCC1` was tested, and the “activity change, negative = inhibition” value was -32.9% (inactive).
`c1ccc2c(c1)ccc1ccccc12` was tested, and the Potency was “inactive”.
For `CC(CCC(=O)O)(c1ccc(O)cc1)c1ccc(O)cc1`, the Potency was “inactive”.
With `c1cc2c3c(c1)ccc1cccc(c13)C2` the “activity change, negative = inhibition” value was -4.51% (inactive).
`c1ccc(COCc2ccccc2)cc1` was tested, and the “activity change, negative = inhibition” value was -2.81% (inactive).
`c1ccc(CSCc2ccccc2)cc1` was tested, and the “activity change, negative = inhibition” value was -2.25% (inactive).
With `CC(/C=C/C=C(C)/C=C/C(=O)O)=C\C=C\C=C(C)\C=C\C=C(C)\C=C\C(=O)O` the “activity change, negative = inhibition” value was 10.7% (inactive).
In the case of `O=C1OC(=O)c2ccccc21`, the “activity change, negative = inhibition” value is reported as 0.29% (inactive).
In the case of `CCCCC(CC)COP(=O)(OCC(CC)CCCC)OCC(CC)CCCC` (stereo not given), the “activity change, negative = inhibition” value is reported as -4.75% (inactive).
In the case of `CCCCC(CC)COC(=O)COc1ccc(Cl)cc1Cl` (stereo not given), the Potency is reported as “inactive”.
`Brc1cc(Br)c(Oc2cc(Br)c(Br)cc2Br)cc1Br` was tested, and the “activity change, negative = inhibition” value was 8.61% (inactive).
`c1ccc(SCCSc2ccccc2)cc1` was tested, and the “activity change, negative = inhibition” value was -2.63% (inactive).
In the case of `C=Cc1cccc(C)c1`, the “activity change, negative = inhibition” value is reported as -0.501% (inactive).
With `O=[N+]([O-])c1ccc(F)cc1F` the “activity change, negative = inhibition” value was 3.53% (inactive).
For `Nc1cc([N+](=O)[O-])ccc1O`, the Potency was “inactive”.
For `Oc1cc(Cl)cc(Cl)c1Cl`, the “activity change, negative = inhibition” value was -8.8% (inactive).
In the case of `Cc1ccc(C(=O)O)cc1[N+](=O)[O-]`, the “activity change, negative = inhibition” value is reported as 3.89% (inactive).
In the case of `Nc1ccc(-c2ccc(N)c(O)c2)cc1O`, the “activity change, negative = inhibition” value is reported as -5.22% (inactive).
